Assay [1] deals with TRPC4 beta (transient receptor potential cation channel C4), mouse. In words: activators of mouse TRPC4 channel, confirmation, cell-based, Fluo4 calcium, HEK293 TRPC4beta/mu-opioid, duplicates, 10 µM (AID 2426;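 active means fluorescence ratio normalized to control raised more than 50% in primary screen plus both repeat runs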). To be noted: Fluo4 calcium fluorescence, at 10 µM; stronger effect = higher value.
For assay [2], the system named is transient receptor potential cation channel C4 beta (TRPC4), mouse. In words: activators of mouse TRPC4 channel, confirmation, cell-based, second round, Fluo4, HEK293 TRPC4beta/mu-opioid, 1 µM (AID 2461;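 active means primary screen active and over 50% activation in each of two duplicate runs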). To be noted: Fluo4 calcium fluorescence, at 1 µM; stronger effect = higher value.
Assay [3] relates to TRPC4 (transient receptor potential cation channel C4 beta), mouse. In words: positive allosteric modulators of mouse TRPC4, confirmation, cell-based, second round, Fluo-4, HEK293 TRPC4beta/mu-opioid, 1 µM (AID 2554). To be noted: DAMGO EC20, Fluo-4 calcium flux, at 1 µM; stronger effect = higher value. Background: Calcium assays in cells follow changes in intracellular calcium, usually with a dye or a luminescent sensor.

Assay [4] deals with TRPC4 beta (transient receptor potential cation channel C4), mouse. The experiment in a line: positive allosteric modulators of mouse TRPC4, confirmation, cell-based, Fluo-4, HEK293 TRPC4beta/mu-opioid (AID 2555;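 active means primary screen hit whose calcium fluorescence ratio, in both repeats, exceeds the weak agonist control mean by 3 SD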). To be noted: DAMGO EC20, Fluo-4 calcium flux, at 10 µM; stronger effect = higher value.
Assay [5] concerns the target Short transient receptor potential channel 4 (Mus musculus) (UniProt Q9QUQ5). The experiment in a line: inhibitors of mouse TRPC4 channel, confirmation, cell-based, Fluo4, HEK293 TRPC4beta/mu-opioid (AID 2636;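 active means calcium signal cut by more than 3 SD below the full-agonist control yet still positive, in both repeats and the earlier primary screen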). To be noted: DAMGO, Fluo4 calcium flux, at 10 µM; stronger effect = higher value.
For assay [6] the target is unchanged. In words: inhibitors of mouse TRPC4 channel, confirmation, cell-based, second round, Fluo4, HEK293 TRPC4beta/mu-opioid, 1 µM (AID 2637;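 active means calcium signal ratio cut to more than 3 SD under the fully stimulated control mean yet still positive, in both repeats and the primary screen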). The conditions noted are these: Fluo4 calcium flux, DAMGO, at 1 µM; stronger effect = higher value.
The target is the same in assay [7]. In words: mouse TRPC4 channel activators, dose response, cell-based, HEK293 TRPC4/mu-opioid, Fluo-4 calcium (AID 434937;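 active means primary screen activator hit with a dose response curve and TRPC4 channel activation at any tested dose; inactive means no activation, no dose response, or not a primary hit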). To be noted: HEK293 TRPC4 cells, Fluo-4 calcium fluorescence ratio; series mostly up to 20 µM.
The target is the same in assay [8]. The experiment in a line: TRPC4 positive allosteric modulators, dose response, cell-based, HEK293 TRPC4/mu-opioid, Fluo-4 calcium, EC20 DAMGO (AID 434941;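 active means earlier screen potentiator hit that boosts the TRPC4 ion channel at some dose, with a dose response; inactive means no potentiation, no dose response, or not a prior hit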;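 further: calcium entry triggered by an EC20 dose of DAMGO at the co-expressed mu-opioid receptor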). The conditions noted are these: HEK293 TRPC4/mu-opioid cells, Fluo-4 calcium fluorescence; series mostly up to 20 µM.
For assay [9] the target is unchanged. In words: mouse TRPC4 channel inhibitors, dose response, cell-based, HEK293 TRPC4/mu-opioid, Fluo-4 calcium (AID 434942;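 active means primary screen inhibitor hit that blocks the TRPC4 channel at some tested dose, yielding a dose curve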). To be noted: HEK293 TRPC4/mu-opioid cells, DAMGO-evoked Fluo-4 calcium ratio; series mostly up to 20 µM.
In assay [10] the target is Short transient receptor potential channel 6 (Mus musculus) (UniProt Q61143). The experiment in a line: inhibition of mouse TRPC6 channel, confirmation, selectivity assay for TRPC4 inhibitor project, cell-based, HEK293, membrane potential dye, duplicate (AID 434948;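 active means active in primary screen and both duplicates, each dropping signal beyond three positive-control SD with fluorescence still positive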). The conditions noted are these: HEK293 TRPC6, membrane potential dye fluorescence, at 10 µM, stimulated with maximal-effect acetylcholine; stronger effect = higher value.

Assay [11] shares this target. The experiment in a line: activation of mouse TRPC6 channel, confirmation, selectivity assay for TRPC4 activator project, cell-based, HEK293, membrane potential dye, duplicate (AID 434950;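 active means membrane potential signal rise above negative control mean plus 3 SD in both duplicates, also active in the earlier TRPC4 screen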). The conditions noted are these: HEK293 TRPC6, membrane potential fluorescence, at 10 µM; stronger effect = higher value.
Assay [12] shares this target. The experiment in a line: TRPC6 potentiation by TRPC4 potentiator hits, confirmation, selectivity assay for TRPC4 potentiator project, HEK293 cells, membrane potential dye, duplicate (AID 434952;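 active means compound raising the membrane signal above positive-control mean plus 3 SD in both repeats, and a primary screen hit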). To be noted: HEK293 TRPC6, membrane potential dye fluorescence, at 10 µM, maximal acetylcholine added after compound; stronger effect = higher value.
Assay [13] concerns the target Short transient receptor potential channel 4 (Mus musculus) (UniProt Q9QUQ5). The experiment in a line: calcium flux activators in TRPC4/5HT1a cells, counter-screen for TRPC4 activator project, cell-based, second counter screen, HEK293 TRPC4/5HT1a, Fluo-4 (AID 434977;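 active means calcium signal rise above buffer-control mean plus 5 SD in both duplicates, and also a hit in the primary screen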). To be noted: Fluo-4 calcium flux, at 10 µM; stronger effect = higher value.
A short description of assay [14]: calcium flux inhibitors in TRPC4/5HT1a cells, confirmation, counter-screen for TRPC4 inhibitor project, cell-based, second counter screen, HEK293 TRPC4/5HT1a, Fluo-4 (AID 434978;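 active means primary screen active whose calcium signal fell more than 3 SD beyond the full-serotonin control mean in both duplicate plates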;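 further: serotonin given first at submaximal then at maximal dose after compound preincubation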). To be noted: Fluo-4 calcium flux, at 10 µM, serotonin added to trigger calcium flux; stronger effect = higher value.
Assay [15] deals with TRPC4 (mouse), co-expressed with 5HT1a in HEK293. In words: calcium flux potentiators in TRPC4/5HT1a cells, confirmation, counter-screen for TRPC4 potentiator project, cell-based, second counter screen, HEK293 TRPC4/5HT1a, Fluo-4 (AID 434979;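 active means signal rise over 3 SD above mean of control wells given weak agonist, in both repeats and first screen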). To be noted: Fluo-4 calcium flux, at 10 µM, serotonin added at its EC20 dose; stronger effect = higher value.
The nature of assay [16]: calcium flux activation in mu-opioid HEK293 cells, confirmation, counter-screen for TRPC4 activator project, cell-based, HEK293 mu-opioid receptor line (AID 449723;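 active means hit in primary screen, with calcium signal over 5 SD above buffer well mean in both duplicates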;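 further: counter screen cells carry the mu-opioid receptor alone and lack TRPC4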). The conditions noted are these: Fluo-4 calcium fluorescence, at 10 µM; stronger effect = higher value.
Assay [17] in a line: calcium flux enhancement in mu-opioid HEK293 cells, confirmation, counter-screen for TRPC4 allosteric potentiator project, cell-based, HEK293 mu-opioid receptor line (AID 449724;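 active means calcium signal rise more than 3 SD above the low-dose agonist control mean, in both duplicate plates and the primary screen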;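 further: HEK293 cells carrying mu-opioid receptor only with no TRPC4 channel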). The conditions noted are these: Fluo-4 calcium flux, at 10 µM, compound added before EC20 DAMGO stimulus; stronger effect = higher value.

For some of these results: Potency and affinity values are given separately. The source made the active and inactive calls.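 How the source made its calls, unless noted: active means primary screen hit whose fluorescence ratio, in both repeats, exceeds the weak agonist control mean by 3 SD; inactive means the rest.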

Short transient receptor potential channel 6 (Mus musculus), sequence (Q61143 whole entry, looked up): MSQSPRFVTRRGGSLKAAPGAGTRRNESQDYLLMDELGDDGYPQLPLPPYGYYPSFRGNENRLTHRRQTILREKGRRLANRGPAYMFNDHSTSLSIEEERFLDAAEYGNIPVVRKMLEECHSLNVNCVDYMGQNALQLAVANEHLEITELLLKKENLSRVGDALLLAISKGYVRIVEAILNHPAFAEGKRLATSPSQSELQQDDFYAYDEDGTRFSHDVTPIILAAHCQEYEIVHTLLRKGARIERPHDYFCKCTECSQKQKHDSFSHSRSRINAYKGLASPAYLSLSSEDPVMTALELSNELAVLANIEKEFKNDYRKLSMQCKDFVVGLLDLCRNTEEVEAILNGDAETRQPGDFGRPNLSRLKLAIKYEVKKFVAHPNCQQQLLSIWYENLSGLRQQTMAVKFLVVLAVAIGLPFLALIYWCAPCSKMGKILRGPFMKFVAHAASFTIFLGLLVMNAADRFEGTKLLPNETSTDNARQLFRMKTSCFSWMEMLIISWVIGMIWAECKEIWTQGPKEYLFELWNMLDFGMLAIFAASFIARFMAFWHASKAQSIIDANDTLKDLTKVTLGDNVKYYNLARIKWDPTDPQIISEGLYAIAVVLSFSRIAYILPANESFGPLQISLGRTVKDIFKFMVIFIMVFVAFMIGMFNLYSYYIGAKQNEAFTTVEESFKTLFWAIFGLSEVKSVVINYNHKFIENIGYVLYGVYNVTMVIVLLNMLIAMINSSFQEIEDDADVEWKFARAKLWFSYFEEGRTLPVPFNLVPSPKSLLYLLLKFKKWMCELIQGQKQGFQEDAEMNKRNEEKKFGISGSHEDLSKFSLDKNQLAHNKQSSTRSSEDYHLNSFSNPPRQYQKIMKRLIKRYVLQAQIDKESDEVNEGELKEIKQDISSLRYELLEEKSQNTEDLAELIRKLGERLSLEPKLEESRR
Short transient receptor potential channel 4 (Mus musculus), sequence (Q9QUQ5 whole entry, looked up): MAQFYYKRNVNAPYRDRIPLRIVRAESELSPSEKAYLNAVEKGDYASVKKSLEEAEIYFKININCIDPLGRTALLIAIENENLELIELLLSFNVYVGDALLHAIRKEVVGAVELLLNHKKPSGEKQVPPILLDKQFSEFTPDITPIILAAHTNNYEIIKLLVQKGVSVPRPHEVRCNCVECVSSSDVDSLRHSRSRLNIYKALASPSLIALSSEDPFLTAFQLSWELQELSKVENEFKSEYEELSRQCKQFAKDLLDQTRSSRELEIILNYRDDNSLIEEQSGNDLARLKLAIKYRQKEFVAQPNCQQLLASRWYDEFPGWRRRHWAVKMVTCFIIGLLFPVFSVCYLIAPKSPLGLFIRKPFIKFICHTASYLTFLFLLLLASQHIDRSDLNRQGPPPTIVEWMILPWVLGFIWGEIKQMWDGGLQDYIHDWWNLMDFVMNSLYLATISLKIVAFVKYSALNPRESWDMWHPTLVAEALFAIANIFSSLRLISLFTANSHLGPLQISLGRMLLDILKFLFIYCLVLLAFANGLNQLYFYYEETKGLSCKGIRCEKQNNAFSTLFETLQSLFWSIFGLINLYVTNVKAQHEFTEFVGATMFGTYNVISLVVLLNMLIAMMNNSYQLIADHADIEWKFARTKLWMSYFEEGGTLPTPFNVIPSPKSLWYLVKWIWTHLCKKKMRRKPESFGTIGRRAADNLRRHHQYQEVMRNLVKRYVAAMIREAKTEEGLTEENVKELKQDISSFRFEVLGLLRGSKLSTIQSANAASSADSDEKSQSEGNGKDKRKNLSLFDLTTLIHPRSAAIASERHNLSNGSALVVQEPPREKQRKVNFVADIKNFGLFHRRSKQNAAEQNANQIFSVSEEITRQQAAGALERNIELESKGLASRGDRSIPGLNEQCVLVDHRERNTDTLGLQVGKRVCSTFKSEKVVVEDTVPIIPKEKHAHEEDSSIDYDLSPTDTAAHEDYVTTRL

Turning to `COc1ccc(S(=O)(=O)n2nc(OC(=O)c3ccccc3Br)cc2N)cc1`, the outcome in assay [1], in assay [2], in [3], in [4], in assay [5] and in [6] was inactive. Further, the outcome in assay [7], in [8], in [9], in assay [10], in assay [11] and in assay [12] was inactive. The outcome in assay [13], in assay [14], in assay [15], in assay [16] and in assay [17] was inactive.

As to `CCc1cc2c(SCC(=O)N(C)C3CCS(=O)(=O)C3)ncnc2s1` (stereo not drawn), the outcome in assay [1], in assay [2], in [3], in assay [5], in assay [6] and in assay [7] was inactive. In addition, the result in [8], in [9], in assay [10], in [11], in assay [12] and in assay [13] was inactive. The result in assay [14], in assay [16] and in assay [17] was inactive. Also, the potentiation is 35% (active) in assay [4] and 42.5% (active) in assay [15].

For the molecule `Oc1ccccc1-c1cc(-c2ccco2)[nH]n1`, the outcome in assay [1], in assay [2], in [3], in [4], in assay [5] and in [6] was inactive. In addition, the outcome in assay [7], in assay [8], in [9], in assay [10], in assay [11] and in assay [12] was inactive. Besides, the outcome in [13], in assay [14], in assay [15], in [16] and in [17] was inactive.

For the molecule `Cn1c(=O)c2c(nc(CN3CCc4ccccc4C3)n2Cc2cccc(Cl)c2)n(C)c1=O`, the outcome in [1], in [2], in assay [5], in assay [6], in [7] and in assay [8] was inactive. Moreover, the result in [9], in assay [10], in assay [11], in assay [12], in assay [13] and in assay [14] was inactive. Moreover, the outcome in assay [16] and in assay [17] was inactive. Besides, the potentiation in [3] is 6% (active); in [4], 45% (active); in assay [15], 78.3% (active).

Take `COc1ccc(/C=C2/SC(=S)N(NS(=O)(=O)c3ccc(C)cc3)C2=O)cc1`: the result in assay [1], in [2], in assay [3], in assay [4], in assay [5] and in assay [6] was inactive. Besides, the result in assay [7], in assay [8], in assay [9], in [10], in [11] and in assay [12] was inactive. Besides, the outcome in assay [13], in [14], in assay [15], in assay [16] and in [17] was inactive.

On to `COc1ccc(-n2ncc3c(N4CCc5ccccc54)ncnc32)cc1`, for which the outcome in assay [1], in [2], in assay [3], in [4], in assay [5] and in assay [6] was inactive. The outcome in assay [7], in assay [8], in assay [9], in [10], in [11] and in assay [12] was inactive. Also, the result in [13], in [14], in [15], in [16] and in [17] was inactive.

On to `CC1CCN(CCc2nc3cc(NS(=O)(=O)c4ccc(F)cc4)ccc3n2C)CC1`, for which the outcome in [1], in assay [2], in assay [3], in [4], in assay [5] and in assay [6] was inactive. The outcome in assay [7], in [8], in assay [9], in assay [10], in assay [11] and in [12] was inactive. The outcome in assay [13], in [14], in assay [16] and in assay [17] was inactive. Further, the potentiation in assay [15] was 7.72% (active).

`CN(C)CCCNC(=O)/C=C/c1ccc(OCc2c(F)cccc2Cl)cc1`: the outcome in [1], in [2], in [3], in assay [4], in assay [5] and in assay [6] was inactive. Further, the result in [7], in [8], in [9], in assay [10], in assay [11] and in [12] was inactive. Moreover, the result in assay [13], in assay [14], in assay [16] and in assay [17] was inactive. Further, the potentiation in assay [15] is 16.2% (active).

With `O=S(=O)(c1ccc(Cl)cc1Br)N1CCCCC1`, the outcome in assay [1], in assay [2], in assay [3], in assay [4], in assay [5] and in [6] was inactive. Besides, the outcome in assay [7], in assay [8], in [9], in [10], in assay [11] and in assay [12] was inactive. Further, the result in [13], in assay [14], in assay [15], in assay [16] and in assay [17] was inactive.

As to `CCOP(=O)(OCC)c1nc(-c2ccc(Cl)cc2Cl)oc1N1CCCCC1`, the outcome in assay [1], in [2], in assay [3], in assay [4], in assay [5] and in assay [6] was inactive. Moreover, the result in assay [7], in assay [8], in assay [9], in [10], in [11] and in assay [12] was inactive. Moreover, the result in assay [13], in assay [14], in assay [16] and in assay [17] was inactive. In addition, the potentiation in assay [15] is 54.2% (active).

`O=[N+]([O-])c1cc(Cc2ccccc2)cc(C=Nc2ccc(N3CCOCC3)cc2)c1O`: the result in assay [1], in assay [2], in [3], in assay [4], in assay [5] and in assay [6] was inactive. Also, the result in assay [7], in [8], in [9], in assay [10], in [11] and in assay [12] was inactive. For the same molecule, the outcome in [13], in [14], in assay [15], in [16] and in [17] was inactive.

As for `Clc1ccc2nc(CN3CCCc4ccccc43)cn2c1`, the result in assay [1], in assay [2], in assay [3], in [5], in [6] and in assay [7] was inactive. In addition, the outcome in [8], in assay [9], in assay [10], in assay [11], in [12] and in [13] was inactive. The result in assay [14], in [16] and in assay [17] was inactive. In addition, the figures for the potentiation in assay [4] and in [15] were 12% (active) and 28% (active), respectively.

`COc1ccc(F)cc1C(=O)C1CCCN(Cc2cccn2-c2ccccn2)C1` (stereo not drawn): the result in [1], in assay [2], in assay [3], in assay [4], in [5] and in assay [6] was inactive. The outcome in [7], in [8], in [9], in assay [10], in assay [11] and in assay [12] was inactive. Also, the outcome in assay [13], in [14], in assay [15], in assay [16] and in assay [17] was inactive.

As to `Cc1ccc(Cn2c(=N)c(C(=O)NCCN3CCOCC3)cc3c(=O)n4ccccc4nc32)cc1`, the outcome in assay [1], in assay [2], in assay [3], in assay [5], in [6] and in assay [7] was inactive. The result in assay [8], in [9], in [10], in assay [11], in [12] and in assay [13] was inactive. Moreover, the outcome in [14], in assay [15], in [16] and in [17] was inactive. The potentiation in assay [4] was 31% (active).

For the origin of these results see PubChem BioAssay.
